This is an account of results in PubChem BioAssay (NCI).

The panel holds about 83,000 compounds, 20% with a hit somewhere; the sample as a whole holds those more often.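 In brief: 96-well plates, 48 h treatment, single concentration, percent growth endpoint.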 Values without a mark were called inactive. Activity calls are given as the source filed them. Rule for the calls: active = growth percent below 10; inactive = the rest.

The test system of this assay is HL-60(TB) leukemia. Description: NCI-60 one-dose screen, 48 h (100 = growth as untreated, 0 = no growth, -100 = all killed). To be noted: 10 µM unless noted.

Consider `COc1cc(C(=O)/C=C/c2cc(-c3ccc4c(c3)OCO4)n[nH]2)cc(OC)c1OC`, for which the growth is -16.6% (active).

For `COc1ccc(/C(=C\c2cc(OC)c(OC)c(OC)c2)C(=O)N2CCCNCC2)cc1`, the growth is 96.4%.

In the case of `O=C(NN(C(=O)c1ccccc1)c1cccs1)c1ccccc1`, the growth is 101%.

Turning to `CC(=O)c1nc2ccccc2n1CCNC(N)=O`, the growth is 80.5%.

For `CCCCN(C)N=Nc1ccc(C(N)=O)cc1`, the growth was 73.5%.

For `COc1ccc2[nH]c(C(=O)N3CCN(C(=O)OCc4ccc5c(Br)cc(Br)c(O)c5n4)CC3)cc2c1`, the growth is -42.1% (active).

With `Cc1ccc(-n2nc3c(c(C#N)c2=O)CC(c2ccccc2Cl)C([N+](=O)[O-])=C3O)cc1` (stereo not given), the growth is 96%.

Turning to `CC(C)c1ccc2occ(C=C3C(=O)NC(=O)NC3=O)c(=O)c2c1`, the growth was 74.8%.

`N#C/C(=C1C=C/C(=N/O)C(Br)=C/1)c1ccccc1`: the growth was -20.5% (active).

In the case of `COC(CCP(=O)(c1ccccc1)c1ccccc1)(C(=O)c1ccccc1)c1ccccc1` (stereo not given), the growth is 7.75% (active).

As for `O=c1[nH]c(=O)n(Cc2ccc(F)cc2)cc1F`, the growth is 88.7% [50 µM].

In the case of `CC(C)[C@@H]1NC(=O)[C@]2(C)CSC(=N2)c2ccnc(c2)CNC(=O)C[C@@H](/C=C/CCS)OC1=O`, the growth was 9.07% (active).

For the compound `CN(C)c1ccc(N=Cc2ccc(N3CCOCC3)cc2)cc1`, the growth is 16.6%.

Regarding `O=C(Nc1ccc(I)cc1F)c1cc(I)ccc1O`, the growth was -25.2% (active).

Consider `Fc1ccccc1Nc1n[nH]c(=S)s1`, for which the growth was 112%.

As for `C#C[C@]1(O)CC[C@H]2[C@@H]3CC=C4c5sc(Nc6ccccc6)nc5CC[C@]4(C)[C@H]3CC[C@@]21C`, the growth was 7.59% (active).

For `Cc1[nH]c(-c2ccc3cc[nH]c3c2)c2c1C(=O)CCCC2`, the growth is 20.5%.

With `COc1ccc(CN2C(=O)/C(=C\C(=O)c3ccc(OCCN4CCCC4)cc3)c3ccccc32)cc1`, the growth was 4.86% (active).

Take `O=C(CCl)n1nnnc1Cc1ccccc1`: the growth is 83.5%.

On to `NC(=O)c1c(NC(=O)c2ccc(Cl)cc2)sc2c1CCC(=O)C2`, for which the growth was 48.6%.

For the compound `O=C1/C(=C/c2ccc(Cl)cc2)CN(C(=O)C(Cl)Cl)C/C1=C\c1ccc(Cl)cc1`, the growth was -19.3% (active).

For the compound `COc1cc2c3c(n(C4CCN(C)CC4)c(=O)c2cc1OC)-c1cc2c(cc1C3=O)OCO2`, the growth is 95%.

In the case of `CN1CCC(CNc2cc(C3(C(=O)Nc4cc(C(=O)Nc5ccc(Cl)c(C(F)(F)F)c5)ccc4F)CC3)ncn2)CC1`, the growth was -7.85% (active).

In the case of `Cc1ccc(N2C3c4ccccc4N(S(=O)(=O)c4ccc(C)cc4)C2c2ccccc2N3S(=O)(=O)c2ccc(C)cc2)cc1`, the growth is 80.5%.

As to `COc1cc(/C=C/c2cc(/C=C/c3ccc(O)c(OC)c3)n(C(=O)Nc3ccccc3Cl)n2)ccc1O`, the growth was -24.3% (active).

`C=C1C(=O)O[C@H]2[C@H]1CC/C(COC(=O)NCc1c[nH]c3ccccc13)=C\CC[C@@]1(C)O[C@@H]21`: the growth was -46.8% (active).

As to `O=C1/C(=C/c2ccccc2)CCC/C1=C\c1ccccc1`, the growth is 97.8%.

In the case of `Cc1cc(O)cc(-c2c(-c3ccnc(-c4cccnc4)c3)cnn2C)c1`, the growth is 46%.

Take `CCn1cc(C(=O)O)c(=O)c2cc(F)c(N3CCN(S(=O)(=O)c4ccc(OC)c(OC)c4)CC3)cc21`: the growth was 91.3%.

With `O=C(N/N=C/c1ccc(Cl)cc1)c1[nH]c2ccc(Cl)cc2c1-c1ccccc1`, the growth was 13%.

`C=C(C(=O)c1ccccc1)C(NC(C)(C)C)c1ccccc1` (stereo not given): the growth was -14.7% (active).

As to `COc1c(O)cc2oc3cc(O)c(CC=C(C)C)c(O)c3c(=O)c2c1CC=C(C)C`, the growth is 65.9%.

With `Nc1nc(N)c2cc(Sc3cccc(C(F)(F)F)c3)ccc2n1`, the growth is 24.6%.

In the case of `Cc1ccc2c(n1)C[C@H](C(C)(C)O)CC[C@H]2C`, the growth is 103%.

Consider `C=C1C(=O)O[C@H]2[C@H]1CC/C(COC(=O)/C=C\C(=O)NCc1ccc(Cn3c(=O)sn(-c4ccccc4)c3=O)cc1)=C\CC[C@@]1(C)O[C@@H]21`, for which the growth is -3.22% (active).
